This note sets out measurements from PubChem BioAssay (EPA / NIEHS).

The AC50 is the midpoint of the concentration-response curve, whichever way the signal moves.

In one assay the test system is DIO1 (gene 1733). The assay is described as follows: CCTE_GLTED_hDIO1: CCTE's human Deiodinase 1 (DIO1) Inhibition Assay, Great Lakes Toxicology and Ecology Division (GLTED) Lab (AID 2283987; active = hit-call score of the fitted dose curve at least 0.9, where 1 is the maximum;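 note: isolated human DIO1 enzyme in a cell-free setup rather than cells; enzyme activity read as free iodide liberated from substrate via Sandell-Kolthoff colorimetry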). Summed up:
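Cell-free human DIO1 enzyme was incubated with test chemical for 3 h, and iodide released from substrate was measured by Sandell-Kolthoff absorbance. Loss of signal versus DMSO baseline indicated inhibition; plates were run in triplicate.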

Assay [1] in a line: CCTE_Harrill_HTTr_Viability_PRF_DMEM_12hr: (Pilot) CCTE's 12-hour Cell Viability Assessment for the High-Throughput Transcriptomics (HTTr) Platform, in MCF-7 cells cultured in phenol red-free DMEM + 10% charcoal-stripped fetal bovine serum, Harrill Lab (AID 2283977). The gist of the method: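 MCF-7 cells in phenol red-free DMEM with 10% charcoal-stripped FBS exposed 12 hours to an eight-point dilution series. Viability assessed by high-content imaging of propidium iodide exclusion; bidirectional fit versus DMSO.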

Assay [2] can be described thus: CCTE_Harrill_HTTr_Viability_PRF_DMEM_24hr: (Pilot) CCTE's 24-hour Cell Viability Assessment for the High-Throughput Transcriptomics (HTTr) Platform, in MCF-7 cells cultured in phenol red-free DMEM + 10% charcoal-stripped fetal bovine serum, Harrill Lab (AID 2283980). Summed up:
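MCF-7 cells in phenol red-free DMEM with 10% charcoal-stripped FBS, eight-point dilution series, 24 h exposure. Membrane integrity by propidium iodide exclusion with high content imaging; bidirectional fit vs DMSO.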

Assay [3] is described as follows: CCTE_Harrill_HTTr_Apoptosis_DMEM_6hr: (Pilot) CCTE's 6-hour Apoptosis Assessment for the High-Throughput Transcriptomics (HTTr) Platform, in MCF-7 cells cultured in DMEM + 10% fetal bovine serum, Harrill Lab (AID 2283981). Summed up: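 Caspase-3/7 activation read by high content imaging with CellEvent Caspase 3/7 Green in MCF-7 cells (DMEM + 10% FBS), 6 h after dosing; eight-point dilution series. Bidirectional fitting relative to DMSO baseline.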

The nature of assay [4]: CCTE_Harrill_HTTr_Apoptosis_DMEM_12hr: (Pilot) CCTE's 12-hour Apoptosis Assessment for the High-Throughput Transcriptomics (HTTr) Platform, in MCF-7 cells cultured in DMEM + 10% fetal bovine serum, Harrill Lab (AID 2283982). The gist of the method: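 MCF-7 cells in DMEM + 10% FBS, exposed 12 h to an eight-point dilution series; caspase-3/7 activation imaged with CellEvent Green. Bidirectional fit versus DMSO.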

The nature of assay [5]: CCTE_Harrill_HTTr_Apoptosis_DMEM_24hr: (Pilot) CCTE's 24-hour Apoptosis Assessment for the High-Throughput Transcriptomics (HTTr) Platform, in MCF-7 cells cultured in DMEM + 10% fetal bovine serum, Harrill Lab (AID 2283983). Summed up: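 MCF-7 cells in DMEM + 10% FBS, eight-point dilution series, 24 h exposure. Caspase-3/7 activation imaged by high-content imaging with CellEvent Caspase 3/7 Green. Bidirectional curve fitting against DMSO baseline.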

Assay [6] is described as follows: CCTE_Harrill_HTTr_Apoptosis_PRF_DMEM_6hr: (Pilot) CCTE's 6-hour Apoptosis Assessment for the High-Throughput Transcriptomics (HTTr) Platform, in MCF-7 cells cultured phenol red-free DMEM + 10% charcoal-stripped fetal bovine serum, Harrill Lab (AID 2283984). Summed up: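 MCF-7 cells in phenol red-free DMEM + 10% charcoal-stripped FBS, eight-point dilution series, 6 h exposure. Caspase-3/7 activation imaged by high-content imaging with CellEvent Caspase 3/7 Green; bidirectional fit versus DMSO baseline.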

Assay [7] can be described thus: CCTE_Harrill_HTTr_Apoptosis_PRF_DMEM_12hr: (Pilot) CCTE's 12-hour Apoptosis Assessment for the High-Throughput Transcriptomics (HTTr) Platform, in MCF-7 cells cultured in phenol red-free DMEM + 10% charcoal-stripped fetal bovine serum, Harrill Lab (AID 2283985). The source says:
This is a cell-based assay that evaluates apoptosis using high content imaging to evaluate activation of caspase-3/7 using the CellEvent Caspase 3/7 Green detection reagent in 384-well format.One of seven assay components measured from the CCTE_Harrill_HTTr_Apoptosis assay. This was part of a pilot experiment. This is a cell-based assay that evaluates apoptosis in MCF-7 cells cultured in phenol red-free DMEM + 10% charcoal-stripped fetal bovine serum. High content imaging is used to evaluate activation of caspase-3/7 using the CellEvent Caspase 3/7 Green detection reagent. Measurements are taken at 12 hours after chemical dosing in 384-well format.The assay component endpoint CCTE_Harrill_HTTr_Apoptosis_PRF_DMEM_12hr was analyzed with bidirectional fitting relation to DMSO as the negative control and baseline of activity. Using a type of viability reporter, gain-of-signal activity can be used to evaluate activation of caspase-3/7 using the CellEvent Caspase 3/7 Green detection reagent to understand changes in apoptosis. To generalize the intended target to other relatable targets, this assay endpoint is annotated to cell cycle, where the subfamily is apoptosis.
Chemicals were tested in MCF7 cells in an eight point dilution series with a twelve hour exposure duration.

A short description of assay [8]: CCTE_Harrill_HTTr_Apoptosis_PRF_DMEM_24hr: (Pilot) CCTE's 24-hour Apoptosis Assessment for the High-Throughput Transcriptomics (HTTr) Platform, in MCF-7 cells cultured in phenol red-free DMEM + 10% charcoal-stripped fetal bovine serum, Harrill Lab (AID 2283986). The gist of the method:
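MCF-7 cells in phenol red-free DMEM with 10% charcoal-stripped FBS, exposed 24 h across an eight-point dilution series. Caspase-3/7 activation imaged with CellEvent Green by high content imaging; bidirectional fitting against DMSO.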

Assay [9] is described as follows: TOX21_TR_RXR_BLA_Antagonist_Followup_viability: Viability Assessment in the Tox21 Thyroid Hormone Receptor beta Retinoid X Receptor alpha (RXRa) Antagonism Beta-lactamase (BLA) Follow-Up Assay (AID 2283979; active = hit-call score of the fitted dose curve at least 0.9, where 1 is the maximum). The gist of the method:
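RXRa-bla HEK293T cells (2,500/well, phenol red-free DMEM, 2% charcoal-stripped FBS) were attached 5 h, then exposed to compounds at 11 concentrations in triplicate for 16 h at 37C. Viability measured by CellTiter-Glo ATP luminescence, bidirectional fitting versus DMSO.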

“And” between values parts separate entries of the source, which are not always exact repeats. Equal entries are not always repeated. Results filed as inconclusive are left out. The source made the active and inactive calls. Rule for the calls, unless noted: active = hit-call score of the fitted dose curve at least 0.9, where 1 is the maximum; inactive = score below 0.9.

For the compound `Oc1cc(Cl)ccc1Oc1ccc(Cl)cc1Cl`, the AC50 in the assay on DIO1 (gene 1733) is 60.4 µM (active) [middle of 5 runs].
Regarding `CCCN(CCOc1c(Cl)cc(Cl)cc1Cl)C(=O)n1ccnc1`, the outcome in [1], in assay [3], in assay [4], in [5], in assay [6] and in assay [7] was inactive. Also, in [8], the outcome was inactive. Besides, the AC50 in assay [2] is 9.92 µM (active).
Turning to `CC1(c2ccc(Oc3ccccc3)cc2)OC(=O)N(Nc2ccccc2)C1=O` (stereo not given), the half-maximal activity concentration (AC50) in assay [9] is 38.5 µM (active).
For `COP(=S)(OC)Oc1ccc(SC)c(C)c1`, the AC50 with DIO1 (gene 1733) is 10.7 µM (active).
Take `O=C(O)C(F)(F)C(F)(F)C(F)(F)C(F)(F)C(F)(F)C(F)(F)C(F)(F)F`: the outcome in [1], in [2], in [3], in assay [4], in [5] and in assay [6] was inactive. Also, the outcome in assay [7] and in assay [8] was inactive.
For `O=S(=O)(O)C(F)(F)C(F)(F)C(F)(F)C(F)(F)C(F)(F)C(F)(F)C(F)(F)C(F)(F)F`, the result in assay [1], in assay [2], in assay [3], in [4], in assay [5] and in [6] was inactive. The outcome in [7] and in [8] was inactive. In the assay on DIO1 (gene 1733), the AC50 was 173 µM (active) and 159 µM (active) and 170 µM (active).
On to `N#Cc1c(Cl)c(Cl)c(Cl)c(C#N)c1Cl`, for which the AC50 in the assay on DIO1 (gene 1733) was 30.1 µM (active).
Regarding `CCC(C)(NC(=O)c1cc(Cl)c(C)c(Cl)c1)C(=O)CCl` (stereo not given), in the assay with DIO1 (gene 1733), the concentration at half-maximal activity (AC50) is 16.1 µM (active).
